AMPAR-TARP mod: modulates AMPAR-stargazin complexes; O88602+P19491; HEK293 GluA2+stargazin, membrane potential dye (FDSS), glutamate EC50; hits were called plate by plate, in both directions; calls only at 30 µM; 40,000 compounds, 3.5% hits;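 active means any of four per-well response measures lying three or more SD from its plate-wide compound average, in either direction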
GIRK2 activator: Activates human GIRK2-containing potassium channels; P48051; activation (% efficacy), % for hits at 37.5 µM; 34,000 tested, under 10 active; HEK293 GIRK2/NPY4 cells, thallium flux fluorescence;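 active means primary screen hit, no activity in plain HEK293 cells, and in GIRK2-only cells above 5% efficacy rising with concentration; inactive means the rest, including fluorescent compounds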;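 further: efficacy is normalized control-subtracted fluorescence 15 s after thallium addition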
Calls only; n = inactive; x = no result shown; + = active, no number. The entries come from a sample that favours hits as a whole.

SMILES | AMPAR-TARP mod | GIRK2 activator
COc1cccc(NC(=O)Cn2cccc(-c3nc(-c4ccc(Br)cc4)no3)c2=O)c1 | + | n
O=C(c1ccc(F)c(F)c1)N1CCN(c2nccn2-c2cccc(Cl)c2)CC1 | n | n
CC(C)S(=O)(=O)c1ccc(CC(=O)N2CCC(c3cccs3)CC2)cc1 | n | n
COc1ccc(-c2nnc3n(CCc4ccccc4)c4c(=O)n(C)c(=O)n(C)c4n23)cc1 | n | x
COc1ccccc1NC(=O)CSc1nc(-c2ccccc2)[nH]c1S(=O)(=O)c1ccccc1 | + | n
COCCN1CCC(CNC(=O)C2CCN(S(C)(=O)=O)CC2)CC1 | x | n
CC(C)(C)NC(=O)N1CCC(c2nnc(-c3ccc(F)cc3)o2)CC1 | n | n
CN1CCN(c2nc(Nc3cccc(O)c3)nc3ccccc23)CC1 | + | x
O=C(C1CC1)N1CCN(Cc2nnnn2-c2ccc(F)c(F)c2)CC1 | n | n
CCOc1ccc(S(=O)(=O)N2CCCCCC2)cc1C(C)(C)C | n | x
Cc1ccccc1Cn1cc(C(=O)Nc2c(C)cccc2C)ccc1=O | + | n
CC(C)(C)N1CC(c2nc3ccccc3n2Cc2ccccc2)CC1=O (centres undefined) | + | x
Cc1cccc(CC(=O)Nc2ccc3c(c2)N(C(=O)C(C)(C)C)CC3)c1 | n | n
O=C(Cc1cccs1)NNC(=O)c1cccn(Cc2ccc(Cl)c(Cl)c2)c1=O | + | n
COc1ccccc1/C=C(\C#N)C(N)=C(C#N)C#N | + | n
Cc1ccnc(Nc2ccc(N3CCN(S(=O)(=O)c4ccc(F)cc4)CC3)nn2)c1 | x | n
O=C(Nc1ccc2c(c1)N(C(=O)C1CC1)CC2)c1cc(Br)ccc1Cl | n | n
Cc1cc(C(C)(C)C)cc(S(=O)(=O)Nc2c(C)n(C)n(-c3ccccc3)c2=O)c1C | + | x
CCS(=O)(=O)Nc1ccc2c(c1)N(C(=O)C(C)(C)C)CC2 | n | n
NC(=O)CSc1nc(=O)n(CC2CCCO2)c2c1CCC2 (centres undefined) | n | n
O=S(=O)(CCCOc1ccc(F)cc1)NC1CCN(Cc2ccccc2)CC1 | + | n
Cc1nn2c(N3CCN(c4ccccn4)CC3)cc(C(C)C)nc2c1-c1ccccc1 | n | n
COc1cccc(-c2cc(CC(=O)N3CCc4ccccc4C3)no2)c1 | + | n
CCC(C)NC(=O)c1cc2cccc(OC)c2oc1=O (centres undefined) | n | n
COc1ccc(CC(=O)Nc2cc(C3CC3)nn2-c2nc(C(C)C)cc(=O)[nH]2)cc1OC | n | n
SMILES | AMPAR-TARP mod | GIRK2 activator
O=C(Nc1cccc(C(F)(F)F)c1)c1cc(-c2ccccc2)nc2ccccc12 | n | x
Cc1ccc(C(=O)Nc2ccc(Nc3nc(C)cc(N4CCCCC4)n3)cc2)cc1 | + | x
COc1ccc2oc(-c3ccccc3Cl)cc(=O)c2c1 | n | x
CC(C)c1ccc(S(=O)(=O)N2CCN(CC(=O)C(C)(C)C)CC2)cc1 | n | x
Cc1ccc(C(CNC(=O)C(=O)NC2CC2)N(C)C)cc1 (centres undefined) | + | n
CSc1nn(CC(=O)Nc2ccc(Br)cc2)c(N)c1S(=O)(=O)c1ccc(C)cc1 | n | n
COc1ccc(NC(=O)Cn2cc(-c3ccccc3)c(N3CCOCC3)n2)c(OC)c1 | n | n
Cc1ccc(C(=O)Nc2nnc(-c3cccs3)o2)cc1 | n | x
Cn1c(=O)c2c(nc(Nc3ccc(Oc4ccccc4)cc3)n2CC(=O)O)n(C)c1=O | n | n
CCOC(=O)N1CCC(NC(=O)C2CCN(c3cc(Sc4cc(C)ccc4C)ncn3)CC2)CC1 | + | n
COc1cccc(NC(=O)CSc2nc3c(sc(=S)n3-c3ccc(Cl)cc3)c(=O)[nH]2)c1 | x | n
Cc1ccc(S(=O)(=O)N2CCN(c3ccc4nnc(C)n4n3)CC2)cc1C | + | n
COc1cc(CSc2c(CC(C)C)cnc3c2c(=O)n(C)c(=O)n3C)cc(OC)c1 | + | x
O=C(NCC(=O)N1CCOC(c2ccccc2)C1)C(=O)NCc1ccc2c(c1)OCO2 (centres undefined) | x | n
COc1ccc(S(=O)(=O)N2CCCCC2CC(=O)NCc2c(F)cccc2F)cc1 (centres undefined) | n | x
O=C(NCCn1nc(-n2cccn2)ccc1=O)c1ccc(-n2cccc2)cc1 | x | n
N#C/C(=C\N1CCN(Cc2ccc3c(c2)OCO3)CC1)C(=O)NCc1ccccc1 | n | n
O=S(=O)(Nc1ccc(Br)cc1)N1CCCCCC1 | + | x
COc1ccc(C(=O)Nc2nnc(-c3cc4cccc(OC)c4o3)o2)cc1OC | + | x
O=C(c1n[nH]c2ccccc12)N1CCN(c2ccccc2Cl)CC1 | n | n
CN(C)S(=O)(=O)N1CCC(COCc2ccc(Cl)cc2)CC1 | + | n
CCc1ccc(S(=O)(=O)c2cnc(SCC(=O)Nc3cccc(CC)c3)[nH]c2=O)cc1 | x | n
O=C(Cc1ccc(F)cc1)NNC(=O)c1cccn(Cc2ccc(Cl)c(Cl)c2)c1=O | n | n
COCCCNC(=O)C(=O)NC1CCCC1 | n | x
CC(=O)N1CCc2c(sc3nc(SCc4ccc([N+](=O)[O-])cc4)n(Cc4ccco4)c(=O)c23)C1 | n | x

Source: PubChem BioAssay
